# Screening results as filed in PubChem BioAssay.
# Only some compounds are listed: those with a hit (about 4.1% of all), similar ones and a draw of the others.
# DAX1 inh-1 – inhibitors of human orphan nuclear receptor DAX1 (NR0B1); P51843; HEK293 Gal4-DAX1 luciferase reporter, luminescence; inhibition, % at 6.75 µM; 0.99% of 340,000 active;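 active = inhibition above the mean over all tested compounds plus 3 SD, cut at about 4.2% in these data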;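 note: 0% = DAX1-transfected cells with DMSO and 100% = empty-vector control cells with DMSO; inhibition shows as a rise in luminescence from relieved DAX1 repression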
# hcDAF12 agonist – activates DAF-12 receptor from parasite H. contortus; 1.4% of 370,000 active; AID 652067; HEK293 hcDAF-12 lit1-tk-luc reporter, luminescence; 0% DMSO, 100% Δ7-dafachronic acid; activation, % at 6.8 µM;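 active = activation above the mean of all tested compounds plus 3 SD, cut at about 5.5% in these data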;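 note: 100% = response to 3 µM Δ7-dafachronic acid high control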
# ssDAF-12 act – S. stercoralis DAF-12 activation, primary screen | activation, % at 6.8 µM | AID 652126 | HEK293 ssDAF-12/GRIP1 lit1-tk-luc reporter, luminescence; % of 3 µM dafachronic acid response | 1% of 370,000 active;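 active = activation above the mean over all tested compounds plus 3 SD, cut at about 0.9% in these data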;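 note: 0% = DMSO-only wells and 100% = 3 µM delta7-dafachronic acid wells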
# DAX1 inh-2 – DAX1 (NR0B1) inhibition, primary screen | HEK293T StAR-luciferase reporter, SF-1/DAX-1 repression relief | 1.1% of 370,000 active | inhibition, % at 6.8 µM | AID 652010;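 active = inhibition above the mean over all tested compounds plus 3 SD, cut at about 3.6% in these data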;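 note: 0% = DAX-1 cells with DMSO and 100% = cells lacking DAX-1 with DMSO; higher inhibition means more luminescence from relief of DAX-1 repression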
# hgDAF-12 ag – hgDAF-12 agonism, primary luciferase screen; HEK293 GAL4-hgDAF12 UAS-luciferase reporter, agonist luminescence; normalized to butyrate control; activation, % at 6.8 µM; 1.8% of 370,000 active;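 active = activation above a cutoff set at the mean of all screened compounds plus 3 SD, cut at about 10% in these data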;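 note: 0% = DMSO wells and 100% = sodium butyrate wells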
# LXRb hcDAF ctr – counter-screen for hcDAF-12 agonists: agonists of human LXR-beta; activation, % at 6.8 µM; AID 743027; shares compounds with hcDAF12 agonist; HEK293 Gal4-LXR tk-luc reporter, luminescence, 24 h; normalized: DMSO 0%, positive control 100%; 3,400 tested, under 10 active;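 active = mean percent activation of the reporter above a cutoff set as the average over tested compounds plus their standard deviation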
# Target sequence (P55055 whole entry, looked up, the tested form may be a part): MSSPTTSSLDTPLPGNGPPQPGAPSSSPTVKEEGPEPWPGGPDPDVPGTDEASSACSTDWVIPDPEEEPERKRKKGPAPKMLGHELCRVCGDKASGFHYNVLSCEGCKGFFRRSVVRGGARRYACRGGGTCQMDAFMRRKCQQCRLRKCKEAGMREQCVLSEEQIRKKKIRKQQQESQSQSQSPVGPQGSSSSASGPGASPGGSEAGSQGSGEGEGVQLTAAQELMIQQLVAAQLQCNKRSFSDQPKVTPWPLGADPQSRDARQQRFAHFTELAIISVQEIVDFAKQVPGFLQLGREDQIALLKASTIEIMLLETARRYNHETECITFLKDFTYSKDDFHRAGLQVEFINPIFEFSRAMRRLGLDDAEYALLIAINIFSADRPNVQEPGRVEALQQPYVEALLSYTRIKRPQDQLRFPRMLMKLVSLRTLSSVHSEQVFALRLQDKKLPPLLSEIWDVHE
# hcDAF12 conf – hcDAF-12 agonism, confirmation assay. 61% of 3,400 active. shares compounds with hcDAF12 agonist. activation, % at 6.8 µM. AID 743032. HEK293 hcDAF-12 lit1-tk-luc reporter, luminescence; % of Δ7-dafachronic acid response;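 active = mean activation across triplicate tests above the threshold derived from the earlier primary screen, cut at about 5.5% in these data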;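 note: 0% = DMSO only wells and 100% = 3 µM Δ7-dafachronic acid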
# * hit, by the source's call; . = no result given.
SMILES,DAX1 inh-1,hcDAF12 agonist,ssDAF-12 act,DAX1 inh-2,hgDAF-12 ag,LXRb hcDAF ctr,hcDAF12 conf
COc1ccc(/C(N)=N/OC(=O)c2ccc(Br)o2)cc1,1.7,8.4*,-0.4,0.5,5.3,0.1,4.2
CCCCCCc1c[nH]c2ccc(O)c(-c3ccccc3)c12,.,-1.9,-1.2,0.5,-1.9,.,.
Cc1nn(C)c(C(=O)N/N=C/c2ccc(Br)cc2)c1Cl,0.3,-1.8,-1.3,0.1,3.6,.,.
O=C(NNc1nc2ccccc2s1)Nc1ccccc1,0.9,7.2*,0.2,1.0,5.2,0.6,4.0
Fc1cccc(-c2nnn3c2nc(Cl)c2ccccc23)c1,3.6,8.3*,0.6,1.4,11.7*,-0.2,6.4*
O=C(Nc1ccccc1)N1CCc2ccccc2C1,1.5,6.8*,0.4,1.4,10.8*,1.1,7.9*
COc1ccc(-c2cnc(C(O)c3ccccc3)[nH]2)cc1 (stereo unspecified),.,6.7*,-0.7,4.3*,8.4,0.8,7.1*
CC(C)=CC(=O)Nc1ccccc1C(N)=O,0.0,-0.8,-1.4,0.3,1.9,.,.
CN(C)CCCN(C(=O)c1sc2ccccc2c1Cl)c1nc2ccc(F)cc2s1,0.2,7.6*,-0.1,1.1,3.5,0.4,8.0*
O=C(Nc1ccc2cccnc2c1)c1ccc(Br)cc1,2.5,8.6*,0.1,0.2,7.3,0.3,7.0*
Cc1ccc(CNC(=O)CCS(=O)(=O)c2cc3c(cc2Br)CCN3C(=O)C2CC2)o1,.,-0.1,-0.8,-1.1,3.0,.,.
C[C@@H]1CN([C@@H](C)CO)C(=O)c2c(c3ccccc3n2C)-c2ccccc2CO[C@H]1CN(C)C(=O)[C@H](C)c1ccccc1,-0.6,-0.8,-1.8,-3.6,-4.0,.,.
COC(=O)C1=C(C)N(Cc2cccc(C(F)(F)F)c2)C(=NCc2ccc(OC)cc2)NC1c1ccccc1C(F)(F)F (stereo unspecified),.,2.2,-1.0,-0.5,1.4,.,.
CCn1cc(Cl)c(C(=O)N2N=C3/C(=C/c4cccs4)CCCC3C2c2cccs2)n1 (stereo unspecified),-0.5,6.6*,-0.7,-0.6,2.0,-0.1,4.7
O=C(NC1=NC2(C=C3CCCCC3n3c(=O)n(-c4ccccc4)c(=O)n32)CN1CC1CC1)c1ccccc1 (stereo unspecified),.,-2.7,-2.0,0.1,-0.6,.,.
O=C(Nc1nc2c(F)c(F)c(F)cc2s1)c1ccco1,1.4,0.6,-0.7,0.4,4.7,.,.
Cc1ccc2nc(N)nnc2c1,1.6,-0.4,-1.1,0.1,2.1,.,.
O=C(NCCO)[C@H](Cc1ccccc1)NC1(C(=O)NCCN2CCOCC2)CCCCC1,.,0.5,-1.7,.,0.4,.,.
COc1ccc(-n2nc3cc(N)c(Br)cc3n2)cc1,5.8*,13.1*,1.2*,2.5,12.7*,1.0,12.3*
Cn1c2ccc(F)cc2c2nc3ccccc3nc21,1.5,7.1*,0.9,0.0,3.4,0.3,8.3*
COc1ccc(C)cc1N(C(=O)c1ccccc1)c1nc2ccccc2s1,-0.3,3.5,0.3,-0.3,1.4,.,.
CC1CCCCN1C(=O)CSc1nnc(-c2ccccc2O)o1 (stereo unspecified),1.8,15.2*,1.7*,1.8,16.0*,1.4,20.5*
Oc1ccc(Br)cc1-c1cc(-c2ccccc2)n[nH]1,-0.6,8.1*,1.6*,-0.1,4.6,0.0,5.2
COCCN1Cc2cc(C(=O)OC)c3c(c2C1=O)c1ccccc1n3S(=O)(=O)c1ccc(C)cc1,.,3.9,0.3,-0.4,-0.2,.,.
CCN(CC)c1ccc(/C=N/N=C(c2ccccc2)c2ccccc2)c(O)c1,-0.2,-1.5,-1.7,-0.7,-0.7,.,.
COc1cc(N2CCC(O)CC2)ccc1Nc1cc(Nc2ccccc2S(=O)(=O)C(C)C)c2cc[nH]c2n1,.,-2.6,-1.0,-1.2,-0.8,.,.
Cc1nn(-c2ccccc2)c2sc(C(=O)NC3CCCc4ccccc43)cc12 (stereo unspecified),.,-0.3,-0.9,1.1,-2.0,.,.
S=C1NC2(CCCC2)Nc2ccccc21,2.0,6.7*,0.2,0.4,3.3,-0.3,4.5
CC(=O)Oc1cc(C)c(Cl)c2c(OC(C)=O)cc(C(C)=O)c(O)c12,.,-2.0,-0.7,-1.7,-2.7,.,.
